# Inconclusive results are not listed. A call without a number means that no potency is given here. The source made the active and inactive calls. The call rests on the fitted dose curve; in most records, active means well fitted curve in the direction sought with a large enough effect; inconclusive means small, poorly fitted or top-dose-only effect, or another doubt; inactive means no such curve, though single readings can be large; an effect the other way counts as inactive or inconclusive.
# Legend:
# [1] = Primary qHTS for inhibitors of nuclear receptor binding SET domain protein 2 (NSD2) in an RCH-ACV wild type WT cells (2C) (AID 1645877); further: nearly all actives have a fitted effect of over 70% in size; further: potency means the concentration at half of the fitted maximal effect
# [2] = NCATS anti-infectives library activity on HEK293 viability as a counter-qHTS vs the C. elegans viability qHTS (AID 1745854)
# Method in brief: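 CellTiter-Glo luminescence, read on a CCD imager, scored viability of HEK293 cells after 24 hr compound exposure at 37C. Library tested in several concentrations, 1:5 steps, up to 41.7 uM; digitonin served as control.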
# [3] = target: Glutathione peroxidase 1 (Homo sapiens) (UniProt P07203); assay: Primary qHTS Assay for Inhibitors of Recombinant Selenoprotein Glutathione Peroxidase 1 (GPX1) (AID 1845191); further: nearly all actives have a fitted effect of over 65% in size
# Method in brief: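 GPX1 10 nM, GR 100 nM, GSH 1 mM, NADPH 0.5 mM, CHP 0.5 mM (final). 30-min cpd preincubation, RT. Ex340/Em450 read t=0, t=15 min.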
# [4] = target: Phospholipid hydroperoxide glutathione peroxidase GPX4 (Homo sapiens) (UniProt P36969); assay: Primary qHTS Assay for Inhibitors of Recombinant Selenoprotein Glutathione Peroxidase 4 (GPX4) (AID 1845192); further: nearly all actives have a fitted effect of over 65% in size
# Method in brief: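 qHTS, GR-coupled: GPX4 200 nM + cpd 30 min RT → GSH 1 mM, NADPH 0.5 mM, GR 100 nM → CHP 0.5 mM start; fluor 340/450 at t0 and t15 min; no-enzyme wells as control.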
# [5] = target: Catechol O-methyltransferase (Homo sapiens) (UniProt P21964); assay: Confirmatory Screen for Target Class Profiling of Small Molecule Inhibitors of Methyltransferases (AID 1745852); conditions: MTase-Glo luminescence, SAH detection, recombinant enzyme; measured here: COMT max response; stronger effect = lower value
# [6] = target: Guanidinoacetate N-methyltransferase (Homo sapiens) (UniProt Q14353); assay: as above; conditions: MTase-Glo luminescence, SAH detection, recombinant enzyme; activity change, negative = inhibition: at 57.3 µM (top of the series) unless noted
# [7] = target: Nicotinamide N-methyltransferase (Homo sapiens) (UniProt P40261); assay: as above; conditions: MTase-Glo luminescence, SAH detection, recombinant enzyme; measured here: NNMT max response; stronger effect = lower value
# [8] = target: Phenylethanolamine N-methyltransferase (Homo sapiens) (UniProt P11086); assay: as above; conditions: MTase-Glo luminescence, SAH detection, recombinant enzyme; measured here: PNMT max response; stronger effect = lower value
# [9] = target: Metallo-beta-lactamase type 2 (Klebsiella pneumoniae) (UniProt C7C422); assay: qHTS to identify inhibitors of the New Delhi Metallo-beta-lactamase (NDM): assay validation screen against the NCATS LOPAC Collection (AID 1794843);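 further: nitrocefin turnover by NDM-1 measured as 485 nm absorbance at plateau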
# Method in brief: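 NDM-1 at 2 nM final in 50 mM HEPES pH 7.0 with 1 uM ZnSO4 and 0.01% Tween20 was preincubated with library compounds in DMSO. Nitrocefin (50 uM stock) was then added, and absorbance at 485 nm was read at the kinetic plateau.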
# Phospholipid hydroperoxide glutathione peroxidase GPX4 (Homo sapiens), sequence (P36969 whole entry, looked up): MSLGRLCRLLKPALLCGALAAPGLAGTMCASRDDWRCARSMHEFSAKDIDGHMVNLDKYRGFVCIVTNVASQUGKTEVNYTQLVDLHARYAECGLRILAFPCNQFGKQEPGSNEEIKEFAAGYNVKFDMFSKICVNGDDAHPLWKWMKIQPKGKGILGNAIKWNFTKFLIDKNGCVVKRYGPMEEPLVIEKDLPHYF
# Glutathione peroxidase 1 (Homo sapiens), sequence (P07203 whole entry, looked up): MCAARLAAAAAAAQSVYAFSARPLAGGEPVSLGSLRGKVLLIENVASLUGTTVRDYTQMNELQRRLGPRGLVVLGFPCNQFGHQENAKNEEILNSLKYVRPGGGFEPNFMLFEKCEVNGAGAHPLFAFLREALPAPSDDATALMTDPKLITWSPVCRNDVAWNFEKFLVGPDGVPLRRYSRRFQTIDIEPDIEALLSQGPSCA
# Phenylethanolamine N-methyltransferase (Homo sapiens), sequence (P11086 whole entry, looked up): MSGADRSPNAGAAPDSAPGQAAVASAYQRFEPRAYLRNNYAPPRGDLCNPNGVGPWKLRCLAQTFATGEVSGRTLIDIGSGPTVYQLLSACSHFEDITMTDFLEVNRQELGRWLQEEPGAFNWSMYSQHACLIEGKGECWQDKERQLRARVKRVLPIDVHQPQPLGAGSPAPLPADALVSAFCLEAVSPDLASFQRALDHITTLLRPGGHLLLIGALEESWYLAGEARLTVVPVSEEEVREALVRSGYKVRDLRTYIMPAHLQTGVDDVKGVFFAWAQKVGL
# Catechol O-methyltransferase (Homo sapiens), sequence (P21964 whole entry, looked up): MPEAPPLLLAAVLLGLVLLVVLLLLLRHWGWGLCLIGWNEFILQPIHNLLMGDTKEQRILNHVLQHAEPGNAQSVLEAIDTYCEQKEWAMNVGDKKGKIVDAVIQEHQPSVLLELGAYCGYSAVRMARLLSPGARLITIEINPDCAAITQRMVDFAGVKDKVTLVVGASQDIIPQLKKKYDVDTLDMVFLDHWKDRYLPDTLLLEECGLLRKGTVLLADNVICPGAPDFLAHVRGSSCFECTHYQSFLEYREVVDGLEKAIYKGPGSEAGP
# Nicotinamide N-methyltransferase (Homo sapiens), sequence (P40261 whole entry, looked up): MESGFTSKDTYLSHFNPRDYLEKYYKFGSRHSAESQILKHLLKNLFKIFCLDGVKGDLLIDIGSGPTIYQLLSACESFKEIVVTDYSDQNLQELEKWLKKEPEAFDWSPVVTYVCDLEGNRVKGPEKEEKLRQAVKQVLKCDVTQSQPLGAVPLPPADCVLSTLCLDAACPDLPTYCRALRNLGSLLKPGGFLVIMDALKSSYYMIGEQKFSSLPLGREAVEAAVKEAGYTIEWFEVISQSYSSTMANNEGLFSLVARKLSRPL
# Metallo-beta-lactamase type 2 (Klebsiella pneumoniae), sequence (C7C422 whole entry, looked up): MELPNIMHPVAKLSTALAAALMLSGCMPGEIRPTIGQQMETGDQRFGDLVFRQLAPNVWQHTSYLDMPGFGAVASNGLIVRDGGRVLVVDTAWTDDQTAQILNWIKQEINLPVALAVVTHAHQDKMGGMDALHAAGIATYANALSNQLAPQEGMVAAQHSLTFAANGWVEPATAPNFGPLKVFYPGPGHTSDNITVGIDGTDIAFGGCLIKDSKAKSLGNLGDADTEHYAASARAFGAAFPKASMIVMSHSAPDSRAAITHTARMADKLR
structure (smiles),measurement,setting,value
Cc1cc(C(=O)CN2CCCC2)c(C)n1-c1ccc(F)cc1,Potency,[1],inactive
same,outcome,[2],inactive
same,Potency,[3],inactive
same,Potency,[4],inactive
COc1cc(C(=O)O[C@H]2[C@@H]3C=CO[C@@H](O[C@@H]4O[C@H](CO)[C@@H](O)[C@H](O)[C@H]4O)[C@@H]3[C@@]3(CO)O[C@@H]23)ccc1O,Potency,[1],inactive
same,activity,[5],-83.5%
same,"activity change, negative = inhibition",[6],-1.53% [at 29.8 µM]
same,activity,[7],-4.95%
same,activity,[8],-3.91%
same,outcome,[2],inactive
same,Potency,[3],inactive
same,Potency,[4],inactive
CC12CCC3C(CCC4(O)CC(O)CCC34C=O)C1(O)CCC2C1=CC(=O)OC1 (centres undefined),Potency,[1],515 nM (active)
same,Potency,[3],inactive
same,Potency,[4],inactive
CC(=O)OC12C(O)C(C)C3(O)C4C=C(C)C(=O)C4CC(CO)=CC3C1C2(C)C (centres undefined),Potency,[1],inactive
same,Potency,[3],inactive
same,Potency,[4],inactive
O=C(N1CCOCC1)N1CCN(c2ccc(Cl)cc2)CC1,Potency,[1],inactive
same,Potency,[3],inactive
same,Potency,[4],inactive
COc1cc(CCNCc2ccccc2O)c(OC)cc1C#N,Potency,[1],inactive
same,Potency,[3],inactive
same,Potency,[4],inactive
CN1CCC[C@@H]1Cc1c[nH]c2ccc(Nc3ncccc3[N+](=O)[O-])cc12,Potency,[1],inactive
same,activity,[5],3.7%
same,"activity change, negative = inhibition",[6],2.94%
same,activity,[7],-4.11%
same,activity,[8],3.35%
same,Potency,[9],inactive
same,Potency,[3],inactive
same,Potency,[4],inactive
CN(C)CCc1c[nH]c2ccc(CN3CCN(C)S3(=O)=O)cc12,Potency,[1],inactive
same,Potency,[3],inactive
same,Potency,[4],inactive
COC1CC(O[C@H]2CC[C@@]3(C)C(=CCC4C3C(O)[C@@H](O)[C@]3(C)[C@@H](C(C)=O)CC[C@]43O)C2)OC(C)C1OC1CC(OC)C(OC2OC(C)C(O)C(O)C2O)C(C)O1 (some centres undefined),"activity change, negative = cell killing",[1],-4.48% [at 9.23 µM] (inactive)
same,Potency,[3],inactive
same,Potency,[4],inactive
COC(=O)C1(C)CCC(=O)C2(C)c3c(O)cc(C(C)C)cc3C(O)C(OC(C)=O)C12 (centres undefined),Potency,[1],inactive
same,Potency,[3],inactive
same,Potency,[4],inactive
N#C[C@@H](O[C@@H]1O[C@H](CO[C@@H]2O[C@H](CO)[C@@H](O)[C@H](O)[C@H]2O)[C@@H](O)[C@H](O)[C@H]1O)c1ccccc1,Potency,[1],inactive
same,Potency,[3],inactive
same,Potency,[4],inactive
